# Inconclusive results are not listed. A number with no mark means an inactive call. The call rests on the fitted dose curve.
# Experiment: qHTS for Inhibitors of Cell Surface uPA Generation: Wild-type Protective Antigen (WT-PrAg) Counterscreen for Cherry-picked Compounds; further: 0% is about no effect
# Conditions: cells, WT protective antigen toxicity counterscreen; series mostly up to 115 µM; activity (protection): at the top concentration
row,Structure (SMILES),activity (protection) [%]
1,COCCCN1CC23C=CC(O2)C(C(=O)O)C3C1=O (stereo not given),-0.168
2,Cc1cc(-c2ccccc2)nc(N/N=C/c2ccc(N(C)C)cc2)n1,-1.61
3,CC(/C=C/C1(O)C(C)CC(O)CC1(C)C)OC1OC(CO)C(O)C(O)C1O (stereo not given),1.61
4,O=C(C[n+]1ccccc1)Nc1ccccc1C(F)(F)F,0.0894
5,Cc1cccc(NC(=O)c2cc3c(=O)n4ccccc4nc3s2)c1,0.263
6,Cc1cnc(CNC(=O)CC2C(=O)NCCN2Cc2ccccc2C(F)(F)F)cn1 (stereo not given),0.0975
7,COc1ccc(C(=O)c2sc(Nc3ccccc3)nc2N)cc1,5.73
8,O=C(COC(=O)C1CC2C=CC1C2)NCc1ccccc1Cl (stereo not given),1.12
9,Cc1ccsc1/C=C(\C#N)C(=O)NC1CCS(=O)(=O)C1 (stereo not given),-0.97
10,COc1cccc(CNC(=O)C2CCCN(S(=O)(=O)c3ccc4c(c3)C(C)(C)C(=O)N4C)C2)c1 (stereo not given),0.799
11,CCOC(=O)C1=C(CN2CCN(C(=O)c3ccco3)CC2)NC(=O)NC1c1ccccc1 (stereo not given),-0.235
12,Cc1[nH]c2ccc(C(=O)OC(C)C(=O)NC3CCCCC3C)cc2c1C (stereo not given),-2.39
13,CCOc1ccc(C(=O)NCC(=O)N2CCN(C/C=C/c3ccccc3)CC2)cc1OCC,-0.61
14,CCCCN(CC)CCNC(=O)c1cc2cc3ccc(Cl)cc3nc2o1,-2
15,O=C(NNC(=O)c1ncc(Cl)c(Cl)c1Cl)c1ccc(F)cc1,0.595
16,COC(=O)CCNS(=O)(=O)c1ccc2nsnc2c1,-0.224
17,COc1ccc(OC)c(S(=O)(=O)N2CCN(Cc3ccccc3)CC2)c1,0.596
18,CCc1nccn1CCC(=O)N1CCc2c([nH]c3ccccc23)C1CC(C)C (stereo not given),-0.387
19,CC1=NN(C(N)=S)C(=O)C1N=Nc1ccccc1C(=O)O (stereo not given),-0.58
20,COc1cc(NS(=O)(=O)c2ccc(NC(=S)NC(=O)COc3ccccc3OC)cc2)nc(OC)n1,-0.642

row,Structure (SMILES),activity (protection) [%]
1,Cc1cc(OC(C)C(=O)NCc2ccccn2)c2c(C)cc(=O)oc2c1 (stereo not given),3.44
2,CCc1ccc(N2CC(C(=O)Nc3ccc4c(c3)OCO4)CC2=O)cc1 (stereo not given),1.62
3,CNS(=O)(=O)c1cc(-c2nnc(Nc3ccc(CC(N)=O)cc3)c3ccccc23)ccc1C,-0.139
4,CC(=O)[C@@]1(O)[C@H](C)CC2C3CC=C4CC(OP(=O)(O)O)CC[C@]4(C)C3CC[C@@]21C (stereo not given in full),0.986
5,COc1ccc(/C(C)=N/N2CCOCC2)c(O)c1,1.21
6,Cc1ccc2nc(Nc3ccc(Cl)cc3)c3nncn3c2c1,1.05
7,Cc1ccc(S(=O)(=O)N2CCC(C(=O)OC(C)C(=O)NC3CCCCC3C)CC2)cc1 (stereo not given),0.942
8,CCC(COC)NC(=O)CCc1nnc(Cc2c[nH]c3ccccc23)o1 (stereo not given),-0.706
9,O=C(NCCN1CCOCC1)c1ccc2c(c1)N(Cc1ccc(Cl)cc1)CCS2,1.37
10,CCc1ccc(OCC(=O)N(Cc2cccs2)C2CCS(=O)(=O)C2)cc1 (stereo not given),1.58
11,Cc1ccc(-n2c(O)c(C=NCCN3CCNCC3)c(=O)[nH]c2=S)cc1,6.27
12,CCc1ccccc1NC(=O)CN(C)C(=O)CSc1nnc(Nc2cccc(C)c2C)s1,-1.81
13,Cc1ccccc1O,-0.342
14,CC(C)(O)C#Cc1ccc(C(=O)N2CCCC(CCC(=O)NCc3ccccc3F)C2)cc1 (stereo not given),-1.52
15,COC(=O)C1=CN(Cc2ccc(F)cc2)C=C(C(=O)OC)C1c1ccc(O)c(OC)c1,-0.103
16,Cn1c(SCC(=O)NNC(=O)c2ccc(Br)cc2)nnc1-c1cccnc1,-1.04
17,O=C(Nc1ccc(Cl)cn1)C1CCCN(c2ncnc3c2nc2n3CCCCC2)C1 (stereo not given),-2.43
18,Cc1nnc2ccc(-c3ccc(NS(=O)(=O)c4ccc(Cl)s4)cc3)nn12,-1.61
19,CCOC(=O)CC(=O)CSc1nc2c(C)c(C)ccc2cc1C,1.07
20,C/C=C(/C(=C/C)c1ccc(O)cc1)c1ccc(O)cc1,-2.13

# From PubChem BioAssay AID720518 (National Center for Advancing Translational Sciences (NCATS), 2013)
